Measured values reported in PubChem BioAssay (NCATS).
Records with an inconclusive call do not appear. Entries that show only a call come without a potency. Unmarked numbers belong to inactive results. The source made the active and inactive calls. Calls come from the whole dose curve; as a rule, active = well fitted curve in the direction sought with a large enough effect; inconclusive = small, poorly fitted or top-dose-only effect, or another doubt; inactive = no such curve, though single readings can be large; an effect the other way counts as inactive or inconclusive.

Assays:
[1] = qHTS of pediatric cancer cell lines to identify multiple opportunities for drug repurposing: Primary screen for RD cells (AID 1347104); note: nearly all actives have a fitted effect of over 55% in size; note: potency is the fitted concentration of half-maximal effect
Summary of the method: (§1)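 Phenotypic viability qHTS, 48 h compound exposure, CellTiter-Glo luminescence read-out; multi-concentration dosing so that potency and efficacy derive directly from the primary screen's curves.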

[2] = qHTS of pediatric cancer cell lines to identify multiple opportunities for drug repurposing: Primary screen for MG 63 (6-TG R) cells (AID 1347105); note: nearly all actives have a fitted effect of over 50% in size
Summary of the method: as §1

[3] = qHTS of pediatric cancer cell lines to identify multiple opportunities for drug repurposing: Primary screen for control Hh wild type fibroblast cells (AID 1347106);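 note: series mostly up to about 46 µM; a drop in luminescence marks cytotoxicity and a rise apparent proliferation; nearly all actives have a fitted effect of over 55% in size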
Summary of the method: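 Cells (500-1,000/well) in growth media were settled 5 h at 37 degrees C, then given compounds for 48 h. Viability was read as CellTiter-Glo luminescence. Primary runs used MIPE at 11 points (0.78 nM-46 µM) and NPC at 8 points (0.59 nM-46 µM); follow-ups used 11 points.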

[4] = qHTS of pediatric cancer cell lines to identify multiple opportunities for drug repurposing: Primary screen for Rh30 cells (AID 1347107); note: series mostly up to about 46 µM; nearly all actives have a fitted effect of over 75% in size
Summary of the method: (§2)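 Viability after 48 h compound treatment at 37C, 500-1,000 cells/well, read as ATP luminescence with CellTiter-Glo. Primary screens used 11-point (MIPE, 0.78 nM-46 µM) or 8-point (NPC, 0.59 nM-46 µM) final concentrations; follow-up screens used 11-point dilutions.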

[5] = qHTS of pediatric cancer cell lines to identify multiple opportunities for drug repurposing: Primary screen for Rh41 cells (AID 1347108);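 note: series mostly up to about 46 µM; luminescence drop marks cytotoxic hits; nearly all actives have a fitted effect of over 70% in size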
Summary of the method: as §1

[6] = qHTS of pediatric cancer cell lines to identify multiple opportunities for drug repurposing: Confirmatory screen for NB1643 cells (AID 1347109); note: nearly all actives have a fitted effect of over 45% in size
Summary of the method: as §2

[7] = qHTS of pediatric cancer cell lines to identify multiple opportunities for drug repurposing: Confirmatory screen for LAN-5 cells (AID 1347113); note: nearly all actives have a fitted effect of over 65% in size
Summary of the method: as §2

[8] = qHTS of pediatric cancer cell lines to identify multiple opportunities for drug repurposing: Confirmatory screen for NB-EBc1 cells (AID 1347115); note: nearly all actives have a fitted effect of over 45% in size
Summary of the method: as §2

[9] = qHTS of pediatric cancer cell lines to identify multiple opportunities for drug repurposing: Confirmatory screen for SK-N-MC cells (AID 1347111);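 note: cells exposed to compound for 48 h before the readout; nearly all actives have a fitted effect of over 70% in size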; note: potency is the fitted concentration of half-maximal effect
Summary of the method: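 SK-N-MC cells at 500-1,000 cells/well in growth media were pre-incubated 5 h, then exposed to compounds at 11-point dilutions for 48 h at 37 degrees C, 5% CO2. Viability was read as CellTiter-Glo luminescence.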

[10] = qHTS of pediatric cancer cell lines to identify multiple opportunities for drug repurposing: Confirmatory screen for BT-12 cells (AID 1347112); note: nearly all actives have a fitted effect of over 55% in size
Summary of the method: as §2

CCCN(CCc1cccs1)[C@H]1CCc2c(O)cccc2C1
Potency [1]: inactive
Potency [2]: inactive
Potency [3]: inactive
Potency [4]: inactive
Potency [5]: inactive

NS(=O)(=O)c1cc2c(cc1Cl)NC(CC1CCCC1)NS2(=O)=O (stereo not drawn)
Potency [1]: inactive
Potency [2]: inactive
Potency [3]: inactive
Potency [4]: inactive
Potency [5]: inactive

C=C[C@@]1(C)CC(=O)[C@]2(O)[C@@]3(C)[C@@H](O)CCC(C)(C)[C@@H]3[C@H](O)[C@H](OC(C)=O)[C@@]2(C)O1
Potency [1]: inactive
Potency [2]: inactive
Potency [3]: inactive
Potency [4]: inactive
Potency [5]: inactive
Potency [6]: inactive
Potency [7]: inactive
Potency [8]: inactive

CCCCN1C[C@H](O)[C@@H](O)[C@H](O)[C@H]1CO
Potency [1]: inactive
Potency [2]: inactive
Potency [3]: inactive
Potency [4]: inactive
Potency [5]: inactive

C#C[C@]1(O)CC[C@H]2[C@@H]3CCC4=CC(=O)CC[C@@H]4[C@H]3CC[C@@]21CC
Potency [1]: inactive
Potency [2]: inactive
Potency [3]: inactive
Potency [4]: inactive
Potency [5]: inactive

NCCNc1cccc2ccccc12
Potency [1]: inactive
Potency [2]: inactive
Potency [3]: inactive
Potency [4]: inactive
Potency [5]: inactive

CC(=O)NC(=O)c1ccccc1O
Potency [1]: inactive
Potency [2]: inactive
Potency [3]: inactive
Potency [4]: inactive
Potency [5]: inactive

CNCCc1ccccn1
Potency [1]: inactive
Potency [2]: inactive
Potency [3]: inactive
Potency [4]: inactive
Potency [5]: inactive

CC(=C(CCOC(=O)C(C)C)SSC(CCOC(=O)C(C)C)=C(C)N(C=O)Cc1cnc(C)nc1N)N(C=O)Cc1cnc(C)nc1N
Potency [1]: inactive
Potency [2]: inactive
Potency [3]: inactive
Potency [4]: inactive
Potency [5]: inactive

CCN[C@@H]1C[C@H](N)[C@@H](OC2OC(CN)=CCC2N)[C@H](O)[C@H]1O[C@H]1OC[C@](C)(O)[C@H](NC)[C@H]1O (stereo partly drawn)
activity change, negative = cytotoxic [1]: -1.92% [at 0.597 µM]
activity change, negative = cytotoxic [2]: -16.5% [at 0.597 µM]
activity change, negative = cytotoxic [3]: 8.24% [at 0.597 µM]
activity change, negative = cytotoxic [4]: 14.5% [at 0.597 µM]
activity change, negative = cytotoxic [5]: 8.19% [at 0.597 µM]
activity change, negative = cytotoxic [6]: 11.9% [at 0.556 µM]
activity change, negative = cytotoxic [9]: -2.44% [at 0.556 µM]
activity change, negative = cytotoxic [10]: -6.5% [at 0.556 µM]
activity change, negative = cytotoxic [8]: -1.08% [at 0.556 µM]

C=C[C@H]1CN2CC[C@H]1C[C@@H]2[C@@H](O)c1ccnc2ccc(OC)cc12
Potency [1]: inactive
Potency [2]: inactive
Potency [3]: inactive
Potency [4]: inactive
Potency [5]: inactive

COc1cc(C(=S)N2CCOCC2)ccc1O
Potency [1]: inactive
Potency [2]: inactive
Potency [3]: inactive
Potency [5]: inactive

COc1ccc(C(Cl)=C(c2ccc(OC)cc2)c2ccc(OC)cc2)cc1
Potency [1]: inactive
Potency [2]: inactive
Potency [3]: inactive
Potency [4]: inactive
Potency [5]: inactive

O=C1OC(CN2CCOCC2)CN1/N=C/c1ccc([N+](=O)[O-])o1 (stereo not drawn)
Potency [1]: inactive
Potency [2]: inactive
Potency [3]: inactive
Potency [4]: inactive
Potency [5]: inactive

CCN(CC)CCOc1ccccc1C(=O)CCc1ccccc1
Potency [1]: inactive
Potency [2]: inactive
Potency [3]: inactive
Potency [4]: inactive
Potency [5]: inactive

CCC1Nc2cc(Cl)c(S(N)(=O)=O)cc2S(=O)(=O)N1 (stereo not drawn)
Potency [1]: inactive
Potency [2]: inactive
Potency [3]: inactive
Potency [4]: inactive
Potency [5]: inactive

C[C@@H](O)[C@H]1C(=O)N2C(C(=O)O)=C([C@H]3CCCO3)S[C@H]12
Potency [1]: inactive
Potency [2]: inactive
Potency [3]: inactive
Potency [4]: inactive
Potency [5]: inactive

NC(=S)N/N=C/c1cccnc1
Potency [1]: inactive
Potency [2]: inactive
Potency [3]: inactive
Potency [4]: inactive
Potency [5]: inactive

O=[N+]([O-])c1ccc(/C=N\O)o1
Potency [1]: inactive
Potency [2]: inactive
Potency [3]: inactive
Potency [4]: inactive
Potency [5]: inactive
Potency [6]: inactive
Potency [9]: 5.85 µM (active)
Potency [10]: inactive
Potency [7]: inactive

CC(C)Nc1cccnc1N1CCN(C(=O)c2cc3cc(NS(C)(=O)=O)ccc3[nH]2)CC1
Potency [1]: inactive
Potency [2]: inactive
Potency [3]: inactive
Potency [4]: inactive
Potency [5]: inactive

CCOc1cc(OCC)c(C(=O)CCC(=O)O)cc1OCC
Potency [1]: inactive
Potency [2]: inactive
Potency [3]: inactive
Potency [4]: inactive
Potency [5]: inactive

O=C1C(CCS(=O)c2ccccc2)C(=O)N(c2ccccc2)N1c1ccccc1 (stereo not drawn)
Potency [1]: inactive
Potency [2]: inactive
Potency [3]: inactive
Potency [5]: inactive

CC(C)(C)NC[C@H](O)COc1nsnc1N1CCOCC1
Potency [1]: inactive
Potency [2]: inactive
Potency [3]: inactive
Potency [4]: inactive
Potency [5]: inactive

O=C(Nc1ccccc1)OCC(CN1CCCCC1)OC(=O)Nc1ccccc1 (stereo not drawn)
Potency [1]: 29.9 µM (active)
Potency [3]: inactive

CC1=C(C(=O)O)N2C(=O)[C@@H](NC(=O)[C@H](N)c3ccccc3)[C@H]2SC1
Potency [1]: inactive
Potency [2]: inactive
Potency [3]: inactive
Potency [5]: inactive

O=C(O)C1(C(=O)O)CCC1.[NH2-].[NH2-].[Pt+2]
Potency [1]: inactive
Potency [2]: inactive
Potency [3]: inactive
Potency [5]: inactive

O=[N+]([O-])c1cccc(S(=O)(=O)NCCNS(=O)(=O)c2cccc([N+](=O)[O-])c2)c1
Potency [1]: inactive
Potency [3]: inactive
Potency [4]: inactive
Potency [5]: inactive
